Only some compounds are listed: those with a hit (about 4.6% of all), similar ones and a draw of the others.
HIF-2a block: blocks HIF-2a reporter activity; 786-0 RCC cells HIF-2a reporter, luciferase luminescence, overnight; inhibition, % at 18.8 µM; 360,000 tested, 0.72% active;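 active = inhibition of the luminescence signal of 40% or more relative to plate controls, in a single-dose primary screen at 18.75 µM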
Peg3 prom inh-1: reduces Peg3 promoter-driven luciferase expression in HeLa | 360,000 tested, 1.7% active | AID 588405 | inhibition, % at 20 µM | HeLa PEG-Prom luciferase reporter, luminescence, overnight;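 active = inhibition of at least 50% at 20 µM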
KKLEB tox: reduces viability of KKLEB cystic fibrosis airway cells; KKLEB CF airway cells viability, ATPlite luminescence, overnight; hits give low values; cells stimulated with P. aeruginosa culture filtrate; activity change (cytotoxicity), % at 5 µM; 360,000 tested, 0.36% active; AID 602141;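 active = corrected activity change at or below -50% at 5 µM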
ABHD5-PLIN5 inh: ABHD5-PLIN5 protein interaction inhibition; Q00G26+Q8WTS1; Split G. princeps luciferase complementation, luminescence, 4 h; inhibition, % at 4 µM; 360,000 tested, 0.78% active; AID 602281;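 active = inhibition above the mean inhibition across every tested compound plus 3 SD, cut at about 22% in these data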;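 note: 0% = DMSO only wells and the 100% control is not disclosed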
Target sequence (Q00G26 whole entry, looked up): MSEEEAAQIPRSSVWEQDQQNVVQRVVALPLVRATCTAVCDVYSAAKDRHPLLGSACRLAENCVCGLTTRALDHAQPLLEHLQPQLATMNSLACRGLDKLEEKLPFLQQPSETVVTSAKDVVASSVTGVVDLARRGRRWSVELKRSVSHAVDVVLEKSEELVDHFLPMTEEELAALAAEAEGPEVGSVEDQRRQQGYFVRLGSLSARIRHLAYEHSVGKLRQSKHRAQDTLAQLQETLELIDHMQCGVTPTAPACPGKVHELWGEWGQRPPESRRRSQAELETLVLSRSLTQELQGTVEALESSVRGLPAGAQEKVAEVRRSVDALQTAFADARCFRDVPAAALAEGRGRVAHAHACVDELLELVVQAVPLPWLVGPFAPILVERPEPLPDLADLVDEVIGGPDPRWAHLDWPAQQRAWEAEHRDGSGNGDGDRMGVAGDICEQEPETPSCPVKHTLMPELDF
Target sequence (Q8WTS1 whole entry, looked up): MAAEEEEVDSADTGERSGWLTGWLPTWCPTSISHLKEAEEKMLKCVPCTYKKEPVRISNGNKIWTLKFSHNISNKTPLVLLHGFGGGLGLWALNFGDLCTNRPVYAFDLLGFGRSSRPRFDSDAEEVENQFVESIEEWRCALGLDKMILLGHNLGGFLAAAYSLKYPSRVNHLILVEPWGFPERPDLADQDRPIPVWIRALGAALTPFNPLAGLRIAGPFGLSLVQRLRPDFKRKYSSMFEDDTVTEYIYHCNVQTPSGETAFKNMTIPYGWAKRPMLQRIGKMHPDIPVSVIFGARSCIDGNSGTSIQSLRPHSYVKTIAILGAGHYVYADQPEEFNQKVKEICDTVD
Mdm2 MdmX PPI: inhibitors of human Mdm2/MdmX interaction | O15151+Q00987 | SaOS-2 split-luciferase Mdm2/MdmX complementation, luminescence | inhibition, % at 8 µM | 330,000 tested, 3% active | AID 485346;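 active = inhibition of at least 50% at 8 µM in the primary screen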
CF NFkB block: cystic fibrosis NF-kB activation inhibition. KKLEB NF-kB-GFP reporter, PAF-induced, GFP fluorescence overnight. inhibition, % at 5 µM. 360,000 tested, 0.86% active;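 active = at least 50% inhibition at 5 µM, scaled per plate between neutral and stimulator controls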;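 note: PAF is a Pseudomonas aeruginosa culture filtrate used as stimulus; plate controls were PAF-stimulated DMSO wells for no effect and unstimulated DMSO wells for full effect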
Mdm2 MdmX conf-1: confirmation of human Mdm2/MdmX interaction inhibitors; AID 489028; Mdm2-MdmX binding, luminescent assay; shares compounds with Mdm2 MdmX PPI; 10,000 tested, 55% active; inhibition, % at 8 µM
FLuc counter: inhibits full-length luciferase, flagging false Mdm2/MdmX hits. shares compounds with Mdm2 MdmX PPI. SaOS-2 full-length luciferase counterscreen, luminescence. inhibition, % at 8 µM. 6,200 tested, 77% active. AID 504607;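 active = mean inhibition at 8 µM reaching about 37%, which flags the compound as non-specific, limit read from the data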;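 note: p53-null SaOS-2 cells with luciferase driven by a doxycycline-inducible promoter; compound on cells about two nights before reading with doxycycline added after day one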
Peg3 prom inh-2: confirmation of Peg3 promoter inhibitors; shares compounds with Peg3 prom inh-1; inhibition, % at 20 µM; 1,300 tested, 84% active; HeLa PEG-Prom luciferase reporter, luminescence, overnight;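 active = at 20 µM dose, 40% or more inhibition averaged across four replicates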
CF NFkB inh conf: CF NF-kB inhibition confirmation, single concentration; KKLEB CF airway cells, PAF-induced NF-kB-GFP fluorescence, overnight; shares compounds with CF NFkB block; 1,300 tested, 64% active; inhibition, % at 5 µM; AID 602472;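 note: stimulus PAF is a Pseudomonas aeruginosa filtrate and not platelet activating factor; plate controls were DMSO wells with stimulus for no effect and unstimulated DMSO wells for full effect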
ABHD5 PLIN5 conf: ABHD5-PLIN5 interaction inhibition, confirmed | AID 651612 | biochemical ABHD5-PLIN5 interaction, luminescence | 2,200 tested, 67% active | shares compounds with ABHD5-PLIN5 inh | inhibition, % at 4 µM; in the data active = inhibition above about 23%;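 note: 0% = DMSO vehicle wells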
HNF4 split-luc: active in HNF4 split-luciferase counter-screen for ABHD5-PLIN5 inhibitors. shares compounds with ABHD5-PLIN5 inh. inhibition, % at 4 µM. HNF4 dimerization, luminescence, biochemical. 2,200 tested, 77% active;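 active = mean inhibition across replicate wells exceeding the computed hit threshold, cut at about 13% in these data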;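 note: light from luciferase halves that rejoin when HNF4 fusion proteins dimerize; 0% = DMSO only wells and the 100% control is not given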
Mdm2 MdmX conf-2: confirmation of inhibitors of human Mdm2/MdmX interaction, set 2; 740 tested, 99% active; SaOS-2 split-luciferase Mdm2/MdmX complementation, luminescence; inhibition, % at 8 µM; shares compounds with HIF-2a block;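 active = mean inhibition of the luminescence signal across two replicates at or above 26 percent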
HIF-2a inh conf: confirmation of HIF-2a inhibitors | shares compounds with HIF-2a block | 786-0 RCC cells, HIF-2a luciferase reporter luminescence, overnight | inhibition, % at 18.8 µM | 1,800 tested, 56% active | AID 651580;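 active = mean inhibition across four replicates of at least 40 percent at the single tested concentration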
HIF-1a counter: inhibits HIF-1a reporter, a counter-screen for HIF-2a inhibitors; inhibition, % at 18.8 µM; 1,800 tested, 72% active; MiaPaCa-2 HIF-1a luciferase reporter, desferoxamine, overnight; AID 651589; shares compounds with HIF-2a block;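 active = mean inhibition of the reporter signal across four replicates at the single tested dose of 50% or more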
Active calls of the source: *; x = no result given. Cut-off read from the data, not from the text of the source, unless noted: active = inhibition above about 40%; inactive = the rest.

SMILES	HIF-2a block	Peg3 prom inh-1	KKLEB tox	ABHD5-PLIN5 inh	Mdm2 MdmX PPI	CF NFkB block	Mdm2 MdmX conf-1	FLuc counter	Mdm2 MdmX conf-2	HIF-2a inh conf	HIF-1a counter	others
N#CC1(NC(=O)Cn2ncc(Cl)c(Cl)c2=O)CCCCC1	86.6*	93.5*	2.7	10.1	98.0*	80.7*	83.1*	29.6	x	58.9*	107.0*	CF NFkB inh conf=13.9
COc1cc(/C=N/O)ccc1OCc1ccc(C(=O)O)cc1	89.1*	85.7*	-11.4	4.0	83.5*	6.4	77.5*	21.1	x	90.4*	-73.9	Peg3 prom inh-2=68.7*
Cc1cc(=O)oc2cc(OCC(=O)Nc3ccccc3C(N)=O)c(Cl)cc12	-23.9	-2.1	7.6	-0.4	22.9	-27.9	x	x	x	x	x
C=C1C(=O)[C@@]23[C@H](O)C[C@@H]4C(C)(C)CC[C@H](O)[C@@]4(C)[C@@H]2CC[C@@H]1[C@H]3O	91.0*	101.6*	-32.2	52.8*	97.3*	95.3*	99.7*	47.6*	x	93.8*	106.6*	ABHD5 PLIN5 conf=84.8*;HNF4 split-luc=77.8*
COc1cc(OC)cc(-c2oc(=O)c3cc(OC)c(OC)cc3c2C(F)(F)F)c1	0.5	17.8	-6.6	-0.1	-17.0	-1.9	x	x	x	x	x
COc1cccc(C2=Nn3c(nnc3-c3ccccc3O)SC2)c1	7.1	15.5	-9.6	-1.2	19.7	-20.8	x	x	x	x	x
Cn1ncc2c(O/N=C(\N)c3ccc(C(F)(F)F)cc3)ncnc21	93.9*	106.8*	-1.5	6.0	98.5*	7.1	46.0*	24.2	x	-13.2	-51.4
Cc1sc2ncnc(Sc3nnnn3-c3ccc(Cl)cc3)c2c1C	41.4*	88.5*	-57.2*	5.1	100.6*	83.9*	79.0*	53.8*	102.7*	1.2	102.0*
O=C(NCc1ccc2c(c1)OCO2)c1nc(S(=O)(=O)Cc2ccccc2F)ncc1Cl	87.7*	105.5*	-1.7	76.3*	77.6*	86.2*	52.2*	51.2*	102.5*	68.2*	70.3*	CF NFkB inh conf=41.7*;ABHD5 PLIN5 conf=84.2*;HNF4 split-luc=106.0*
N=c1n(CC(=O)c2ccc(Br)s2)c2ccccc2n1Cc1ccccc1	66.9*	100.6*	-34.3	14.6	96.9*	1.6	62.1*	53.2*	101.9*	2.5	106.2*
Cc1csc(CNc2ncnc3ccc(-c4ccoc4)cc23)c1	-2.4	-21.3	-19.7	9.5	76.1*	71.4*	73.8*	53.7*	87.0*	x	x	CF NFkB inh conf=83.1*
CCOc1ccccc1/C=C/c1onc(C)c1S(=O)(=O)N1CCC(C(=O)N(CC)CC)CC1	11.8	19.3	-4.3	5.4	13.7	-8.0	x	x	x	x	x
COc1ccc(NS(=O)(=O)c2cccc(C(=O)NNC(=O)c3cc(C)oc3C)c2)cc1	1.5	0.6	2.0	-4.5	10.1	-1.3	x	x	x	x	x
COc1ccc([N+](=O)[O-])c(S(=O)(=O)c2ccc(Cl)cc2)n1	60.5*	104.8*	-47.0	39.2*	97.4*	101.7*	95.3*	51.8*	103.2*	75.3*	61.7*
CC(=O)c1cccc(N=Cc2c(O)c3ccccc3oc2=O)c1	-6.9	29.6	1.8	5.8	38.0	12.9	x	x	x	x	x
CCC(C)N1C(=O)S/C(=C/c2ccc3c(c2)n(C)c(=O)n3C)C1=O (stereo not drawn)	-167.6	-66.3	-9.0	2.7	41.9	-41.3	x	x	x	x	x
CCN(CC)c1ccc2c(c1)oc(=O)c1c(Cl)cc(=O)oc12	92.8*	100.6*	-34.2	13.5	98.9*	8.4	99.5*	56.6*	103.2*	x	x
Cc1ccc2oc(-c3ccc(NC(=O)CC(C)C)cc3)nc2c1	-222.2	-354.8	-0.4	11.0	-54.4	4.1	x	x	x	x	x
O=C(COC(=O)C1CCN(c2ccc(C(F)(F)F)cn2)CC1)Nc1ncc(Cl)cc1Cl	8.0	-13.7	6.8	5.7	8.8	-6.4	x	x	x	x	x
COc1ccc(-n2nc3c(N4CCC(C(=O)NCc5cccc(C)c5)CC4)nnc(C)c3c2C)cc1	67.2*	98.8*	-27.6	9.1	99.4*	-23.0	44.6*	47.8*	x	76.4*	80.1*
C[C@H](CO)N1C[C@H](C)[C@@H](CN(C)Cc2ccccc2)Oc2ccc(NC(=O)CCCCCC(=O)Nc3ccccc3N)cc2C1=O	-5.7	-6.5	-4.5	6.6	38.2	3.9	x	x	x	x	x
CC1(C)Cc2c(c(N3CCOCC3)nc3sc4c(NCCN5CCOCC5)nnnc4c23)CS1	33.9	22.9	-15.2	1.4	21.1	30.6	x	x	x	x	x
Cc1ccc(NC(=O)c2cc(CC(C)C)nc3ccccc23)cc1	17.6	0.3	-19.0	-5.7	81.9*	-16.6	83.5*	54.8*	93.7*	x	x
OC(COc1ccc(CNCCc2ccc(C(F)(F)F)cc2)cc1)CN1CCCCC1 (stereo not drawn)	22.8	104.0*	-7.7	-0.5	99.6*	11.2	99.0*	53.1*	103.7*	x	x
CC(C)(C)NC(=O)C(c1ccc(C#N)cc1)n1c(=O)c(-c2ccccc2)nc2ccccc21 (stereo not drawn)	-6.0	x	x	2.7	x	x	x	x	x	x	x
COc1ccc(C(=O)NNC(=O)CSc2nnc(C3CC3)n2C)cc1	6.7	2.5	-1.1	10.5	16.1	1.0	x	x	x	x	x
CCCCS(=O)(=O)/C=C\C=C/S(=O)(=O)CCCC	93.3*	102.0*	-70.8*	84.1*	93.7*	83.9*	98.8*	51.1*	102.5*	x	x
CCOc1ccc(Nc2nc(N)nc(CCl)n2)cc1	-125.1	76.6*	-67.7*	1.1	98.1*	80.5*	98.0*	56.5*	103.5*	x	x
CC1(C(=O)NCc2ccc(Cl)cc2)CCN1C(=O)c1cccc(F)c1 (stereo not drawn)	4.8	10.3	4.9	9.4	x	12.3	x	x	x	x	x
